According to PubChem BioAssay:
The source made the active and inactive calls. The rule behind the calls is not given here.

These compounds were tested against Pantothenate synthetase (Mycobacterium tuberculosis (strain ATCC 25618 / H37Rv)) (UniProt P9WIL5) (assay: Coupled enzyme confirmation of inhibitors against recombinant Mtb PanC (AID 375;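 note: 0% = full reaction with vehicle and 100% = no enzyme background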)). Conditions: coupled enzyme assay; at 10 µM, active compounds read high.
Sequence of Pantothenate synthetase (Mycobacterium tuberculosis (strain ATCC 25618 / H37Rv)) (P9WIL5 whole entry, looked up): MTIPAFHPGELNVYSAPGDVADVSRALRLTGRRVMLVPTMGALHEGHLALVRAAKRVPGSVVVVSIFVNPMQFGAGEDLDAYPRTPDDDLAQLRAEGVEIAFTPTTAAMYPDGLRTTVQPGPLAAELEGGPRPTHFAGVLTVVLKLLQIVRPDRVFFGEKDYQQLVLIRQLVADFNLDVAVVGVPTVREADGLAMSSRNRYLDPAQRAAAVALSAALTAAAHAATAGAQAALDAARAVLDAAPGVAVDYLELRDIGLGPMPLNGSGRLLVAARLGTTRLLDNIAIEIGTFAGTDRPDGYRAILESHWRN

| Compound | inhibition |
| --- | --- |
| COc1ccc2c(c1)CCc1c(C(=O)N3CCCc4ccccc43)noc1-2 | 4% (inactive) |
| Cc1ccc(S(=O)(=O)N(CC(=O)N2CCC(C(N)=O)CC2)c2cccc(C(F)(F)F)c2)cc1 | 0% (inactive) |
| O=C(Cn1c(=O)sc2ccccc21)NCCOc1ccccc1F | 0% (inactive) |
| Cc1onc(-c2ccccc2)c1C(=O)N1CCCSC1=Nc1ccccc1 | 6% (inactive) |
| Cc1nn(-c2ccc(F)cc2)c(C)c1NS(=O)(=O)c1ccc(Cl)cc1 | 11% (inactive) |
| Cc1cccc(N2CCN(C(=O)CCn3c(=S)[nH]c4cc5c(cc4c3=O)OCO5)CC2C)c1 (stereo not given) | 9% (inactive) |
| CCOc1ccc(C2CC(c3cccc(OC)c3)Nc3nc(N)nn32)cc1 (stereo not given) | 0% (inactive) |
| Cn1c(C(=O)NCCCN2CCN(c3ccc(F)cc3)CC2)cc2c(=O)n(C)c3ccccc3c21 | 0% (inactive) |
| CC(=O)c1ccc(NC(=O)CSc2nnc(-c3ccoc3C)n2Cc2ccccc2)cc1 | 0% (inactive) |
| CCOC(=O)CSc1nc2ccccc2c(=O)n1CCN1CCOCC1 | 0% (inactive) |
| CCN1CCN(C(=O)c2oc(=O)c3ccccc3c2-c2ccc(C)cc2)CC1 | 0% (inactive) |
| Cc1ccc(CNC(=O)C2CCN(S(=O)(=O)c3cccs3)CC2)o1 | 0% (inactive) |
| O=C(Nc1ccccc1-c1ccccc1)NC1CCN(C(=O)N2CCOCC2)CC1 | 0% (inactive) |
| COc1ccc(C(=O)N2CCN(C3CCCCC3)CC2)c(OC)c1 | 0% (inactive) |
| Cc1noc(/C=C/N(C)C)c1S(=O)(=O)N1CCCC(C(=O)NCCC2=CCCCC2)C1 (stereo not given) | 0% (inactive) |
| N#CC(C(=O)Nc1ccccc1)=C1CCCCC1 | 7% (inactive) |
| Fc1ccc(-c2ccc(-c3nn4c(-c5ccco5)nnc4s3)o2)cc1 | 14% (inactive) |
| Cc1nnc(SCC(=O)Nc2ccc(Br)cn2)[nH]c1=O | 1% (inactive) |
| COc1cccc(NC(=O)C2CCN(c3ncccn3)CC2)c1 | 2% (inactive) |
| O=C(Nc1ccc2oc(=O)ccc2c1)c1cccnc1 | 0% (inactive) |

| Compound | inhibition |
| --- | --- |
| Cc1nc(C)c(C(=O)OCC(=O)N2CCN(c3ccccc3)CC2)s1 | 0% (inactive) |
| COc1cccc(OCCn2ccnc2)c1 | 4% (inactive) |
| COc1cc(-c2noc(-c3cccc(Cl)c3)n2)cc(OC)c1OC | 0% (inactive) |
| CC(=O)Nc1ccc(S(=O)(=O)n2nc(C)cc2C)cc1 | 0% (inactive) |
| CC(C)CC(OC(=O)c1cccs1)C(=O)NCc1ccco1 (stereo not given) | 0% (inactive) |
| CCCOc1cccc(NC(=O)c2c(-c3ccccc3)noc2C)c1 | 0% (inactive) |
| O=C(CSc1nc2ccccc2s1)N1CCOCC1 | 0% (inactive) |
| COC(=O)c1cc(NS(=O)(=O)c2ccc3c(c2)CCC(=O)N3)cc(C(=O)OC)c1 | 0% (inactive) |
| Cc1cc(Oc2ccccc2)nc(-c2ccccc2)n1 | 0% (inactive) |
| N#Cc1cc2ccccc2nc1SCC(=O)Nc1ccccc1N1CCOCC1 | 0% (inactive) |
| COC(=O)CC(C(=O)Nc1cc(C(=O)OC)cc(C(=O)OC)c1)N1CCN(C)CC1 (stereo not given) | 3% (inactive) |
| O=C(Nc1ccc(SC(F)F)cc1)c1ccc2nccnc2c1 | 0% (inactive) |
| COc1ccc(OC)c(NC(=O)CS(=O)(=O)Cc2nc(-c3ccccc3C)oc2C)c1 | 0% (inactive) |
| CCCCCCn1c(CN2CCCC(C)C2)nc2c1c(=O)n(C)c(=O)n2C (stereo not given) | 6% (inactive) |
| OC(CNCCc1ccccc1)c1ccccc1 (stereo not given) | 2% (inactive) |
| Cn1c(CNc2nc(-c3ccccc3)cs2)nnc1SCC(=O)N1CCc2ccccc21 | 0% (inactive) |
| Cn1c(COc2ccc(Cl)cc2)nnc1SCC(=O)NC1CCCCC1 | 0% (inactive) |
| CCCN1Cc2cccc(C(=O)NCc3cccs3)c2C1=O | 0% (inactive) |
| O=C(CSCc1cnn(-c2ccccc2)c1-n1cccc1)NCC1CCCO1 (stereo not given) | 4% (inactive) |
| OC[C@H]1O[C@@H](n2cnc3c(Nc4ccccc4)ncnc32)[C@H](O)[C@@H]1O | 1% (inactive) |
